# Assay results from PubChem BioAssay (EPA / NIEHS).
# Calls of active or inactive are those of the source. How the source made its calls: active means hit-call score of the fitted dose curve at least 0.9, where 1 is the maximum; inactive means score below 0.9.
# Legend:
# [1] = ATG_CRE_CIS: Attagene CIS-FACTORIAL HepG2 Assay for human cAMP Responsive Element (CRE) binding protein 3 (AID 2282926); details: HepG2 CRE cis-reporter, Attagene multiplexed mRNA; actives raise or lower the signal
# Procedure, shortened: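 Endogenous CRE-binding activity in HepG2 is reported through a cis-regulated transfected reporter. Following a day of exposure, mRNA levels are determined by reverse transcription PCR and fluorescent fragment analysis; fits run in both directions versus DMSO.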
# [2] = molecular target: CCAAT/enhancer-binding protein beta (Homo sapiens) (UniProt P17676); experiment: ATG_C_EBP_CIS: Attagene CIS-FACTORIAL HepG2 Assay for human CCAAT/Enhancer Binding Protein (C/EBP) beta (AID 2282927); details: HepG2 Attagene cis-factorial transcription factor reporter; actives raise or lower the signal
# Procedure, shortened: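 Transiently transfected HepG2 (MRTU library, endogenous TF-driven promoters); 24 h dosing; total RNA → oligo(dT) RT → PCR → 6-FAM primer extension → HpaI digest → CE; fit bidirectionally vs DMSO.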
# [3] = ATG_CMV_CIS: Attagene CIS-FACTORIAL HepG2 Assay for human CMV (Internal Marker) (AID 2282928); details: HepG2 CMV promoter reporter, transcription factor profiling; actives raise or lower the signal;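 further: endpoint acts as a background internal control marker rather than a target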
# Procedure, shortened: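 After transient transfection of HepG2 with reporter transcription units driven by cis-regulatory promoters, cells receive test chemical for 24 h. Labeled reporter amplicons, digested with HpaI, are sized and quantified by capillary electrophoresis against DMSO.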
# [4] = ATG_DR4_LXR_CIS: Attagene CIS-FACTORIAL HepG2 Assay for human Liver X Receptor (LXR), DR4 submotif (AID 2282929); details: HepG2 Attagene DR4 cis-reporter, mRNA transcription; actives raise or lower the signal
# Procedure, shortened: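 Measures endogenous transcription factor activity via a DR4-driven reporter transcript in human HepG2 cells. Compounds incubated 24 h; mRNA quantified by RT-PCR and capillary electrophoresis, analysed as gain or loss of signal versus DMSO.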
# [5] = molecular target: Aryl hydrocarbon receptor (Homo sapiens) (UniProt P35869); experiment: ATG_Ahr_CIS: Attagene CIS-FACTORIAL HepG2 Assay for human Aryl Hydrocarbon Receptor (Ahr) (AID 2282930); details: HepG2 AhR cis-factorial reporter transcription; actives raise or lower the signal
# Procedure, shortened: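 Read-out: reporter mRNA quantified by RT-PCR with fluorescent primer extension and capillary electrophoresis. Human HepG2 liver cells carried transfected cis-promoter reporter units and were exposed to chemical for 24 h; gain or loss fitted relative to DMSO.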
# [6] = ATG_AP_1_CIS: Attagene CIS-FACTORIAL HepG2 Assay for human Activator Protein 1 (AP-1) (AID 2282931); details: HepG2 Attagene cis-factorial AP-1 reporter mRNA; actives raise or lower the signal
# Procedure, shortened: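 Bidirectional concentration-response fitting against DMSO controls. Underlying signal: reporter mRNA from cis-promoter constructs in transiently transfected HepG2, measured after 24 h by RT-PCR and capillary electrophoresis.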
# [7] = ATG_AP_2_CIS: Attagene CIS-FACTORIAL HepG2 Assay for human Activator Protein 2 (AP-2) (AID 2282932); details: HepG2 AP-2 cis-reporter, Attagene transcription factor profiling; actives raise or lower the signal
# Procedure, shortened: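 HepG2 cells transiently transfected with cis-element reporter units and exposed for 24 h. Reporter mRNA measured by RT-PCR, FAM labelling, HpaI digestion and capillary electrophoresis. Changes in either direction fitted relative to DMSO.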
# [8] = ATG_BRE_CIS: Attagene CIS-FACTORIAL HepG2 Assay for human Bone Morphogenetic Protein (BMP) Response Element (BRE) (AID 2282933); details: HepG2 BMP response element reporter, Attagene transcription factor profiling; actives raise or lower the signal
# Procedure, shortened: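 A HepG2 multiplex reporter system measured inducible reporter mRNA 24 h post-dosing. Detection: RT-PCR, 6-FAM primer extension, HpaI digestion, capillary electrophoresis. Activity fitted bidirectionally relative to DMSO.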
# [9] = molecular target: Transcription factor E2F1 (Homo sapiens) (UniProt Q01094); experiment: ATG_E2F_CIS: Attagene CIS-FACTORIAL HepG2 Assay for human E2F Transcription Factor 1 (AID 2282935); details: HepG2 Attagene cis-reporter, E2F reporter RNA transcripts; actives raise or lower the signal
# Procedure, shortened: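 Endogenous E2F1 activity read through cis-promoter reporter units transfected into HepG2. After 24 h compound treatment, reporter mRNA measured by RT-PCR, HpaI digestion and capillary electrophoresis. Bidirectional fit versus DMSO.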
# [10] = ATG_E_Box_CIS: Attagene CIS-FACTORIAL HepG2 Assay for human Enhancer Box (E-box) (AID 2282936); details: HepG2 E-box cis-reporter transcription, actives raise or lower the signal
# Procedure, shortened: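 HepG2 cells transiently transfected with multiplexed cis-element reporter units, dosed 24 h; reporter mRNA quantified by RT-PCR, 6-FAM labelling, HpaI digestion and capillary electrophoresis. E-box (USF1) signal fitted bidirectionally vs DMSO.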
# [11] = ATG_M_61_CIS: Attagene CIS-FACTORIAL HepG2 Assay for M61 Transcription Factor (Internal Marker) (AID 2282937); details: HepG2 Attagene CIS-FACTORIAL M61 internal marker reporter; actives raise or lower the signal
# Procedure, shortened: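 Fluorescence from labelled cDNA fragments, separated by capillary electrophoresis, quantifies reporter induction. HepG2 cells bearing transiently transfected cis-promoter MRTUs were incubated with test chemical for 24 h; DMSO defined baseline for gain/loss fitting.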
# [12] = ATG_EGR_CIS: Attagene CIS-FACTORIAL HepG2 Assay for human Early Growth Response 1 (EGR1) (AID 2282938); details: HepG2 Attagene CIS-FACTORIAL EGR reporter mRNA; actives raise or lower the signal
# Procedure, shortened: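 Cell-based multiplex transcription assay: HepG2 carrying transfected cis-element reporter units, 24 h chemical treatment. Fluorescence from capillary electrophoresis of RT-PCR products gives mRNA levels; fitting is bidirectional relative to DMSO.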
# [13] = ATG_M_19_CIS: Attagene CIS-FACTORIAL HepG2 Assay for M19 Transcription Factor (Internal Marker) (AID 2282939); details: HepG2 Attagene CIS-FACTORIAL M19 internal marker reporter; actives raise or lower the signal
# Procedure, shortened: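 Chemical-treated HepG2 (24 h) with MRTU constructs; reporter transcripts detected by fluorescent RT-PCR fragment analysis on capillary electrophoresis. Internal background marker, DMSO as baseline.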
# [14] = ATG_Ets_CIS: Attagene CIS-FACTORIAL HepG2 Assay for human Erythroblast Transformation Specific (ETS) (AID 2282941); details: HepG2 ETS cis-reporter transcription, actives raise or lower the signal
# Procedure, shortened: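 Human HepG2 hepatoma cells were transiently transfected with promoter-driven reporter constructs and treated for 24 hours. Reporter transcripts were quantified by RT-PCR with fluorescent primer extension; bidirectional curve fitting used DMSO as reference.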
# [15] = molecular target: Hepatocyte nuclear factor 3-beta (Homo sapiens) (UniProt Q9Y261); experiment: ATG_FoxA2_CIS: Attagene CIS-FACTORIAL HepG2 Assay for human Forkhead box A2 (FOXA2) (AID 2282942); details: HepG2 cis-reporter transcription factor activity, 24 h; actives raise or lower the signal
# Procedure, shortened: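 In transiently transfected human HepG2 cells, promoter-driven reporter mRNA levels after 24 h chemical exposure are determined via RT-PCR with capillary electrophoresis. DMSO serves as baseline for bidirectional fitting.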
# [16] = ATG_FoxO_CIS: Attagene CIS-FACTORIAL HepG2 Assay for human Forkhead box O (FoxO) (AID 2282943); details: HepG2 Attagene cis-reporter, FoxO element, mRNA; actives raise or lower the signal
# Procedure, shortened: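 Read-out: fluorescence of 6-FAM-labelled reporter cDNA fragments resolved by capillary electrophoresis. Transiently transfected HepG2 cells were dosed for 24 h; activity fitted in both directions relative to DMSO controls.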
# [17] = ATG_GATA_CIS: Attagene CIS-FACTORIAL HepG2 Assay for human GATA Binding Protein (AID 2282944); details: HepG2 GATA cis-element reporter, Attagene multiplex mRNA; actives raise or lower the signal
# Procedure, shortened: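 Transfected cis-reporter HepG2 cells were treated with chemicals for 24 hours. Total RNA was then converted to cDNA, amplified with reporter-specific primers and analysed by fluorescent capillary electrophoresis, using DMSO-treated wells as baseline.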
# [18] = ATG_GLI_CIS: Attagene CIS-FACTORIAL HepG2 Assay for human Zinc Finger Protein GLI1 (AID 2282945); details: HepG2, Attagene cis-factorial reporter mRNA, GLI element; actives raise or lower the signal
# Procedure, shortened: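 Transiently transfected HepG2 cells report endogenous transcription factor activity via cis-element-driven reporter units. After 24 h compound exposure, reporter mRNA was measured by RT-PCR with capillary electrophoresis; bidirectional fitting against DMSO baseline.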
# [19] = ATG_ERE_CIS: Attagene CIS-FACTORIAL HepG2 Assay for Estrogen Response Element (ERE) (AID 2282940); details: HepG2 ERE cis-reporter, Attagene RNA transcript; actives raise or lower the signal
# Procedure, shortened: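 Human liver cells (HepG2) bearing transiently transfected, promoter-regulated reporter units were exposed 24 h. Reporter mRNA induction was detected by capillary electrophoresis of labelled RT-PCR products and fitted bidirectionally to DMSO.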
# Sequence of Hepatocyte nuclear factor 3-beta (Homo sapiens) (Q9Y261 whole entry, looked up): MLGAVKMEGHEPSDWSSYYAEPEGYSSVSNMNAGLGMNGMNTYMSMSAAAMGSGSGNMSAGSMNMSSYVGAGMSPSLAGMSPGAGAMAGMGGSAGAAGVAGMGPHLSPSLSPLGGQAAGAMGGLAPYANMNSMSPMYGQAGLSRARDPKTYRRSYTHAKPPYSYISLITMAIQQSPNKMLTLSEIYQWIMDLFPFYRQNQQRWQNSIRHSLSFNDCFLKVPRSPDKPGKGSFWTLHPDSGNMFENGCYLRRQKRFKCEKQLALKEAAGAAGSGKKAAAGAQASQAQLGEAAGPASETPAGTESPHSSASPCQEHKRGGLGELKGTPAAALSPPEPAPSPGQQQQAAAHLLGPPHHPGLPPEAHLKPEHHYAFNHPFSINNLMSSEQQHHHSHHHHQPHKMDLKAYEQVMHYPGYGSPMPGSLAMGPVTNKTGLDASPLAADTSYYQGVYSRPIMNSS
# Sequence of Aryl hydrocarbon receptor (Homo sapiens) (P35869 whole entry, looked up): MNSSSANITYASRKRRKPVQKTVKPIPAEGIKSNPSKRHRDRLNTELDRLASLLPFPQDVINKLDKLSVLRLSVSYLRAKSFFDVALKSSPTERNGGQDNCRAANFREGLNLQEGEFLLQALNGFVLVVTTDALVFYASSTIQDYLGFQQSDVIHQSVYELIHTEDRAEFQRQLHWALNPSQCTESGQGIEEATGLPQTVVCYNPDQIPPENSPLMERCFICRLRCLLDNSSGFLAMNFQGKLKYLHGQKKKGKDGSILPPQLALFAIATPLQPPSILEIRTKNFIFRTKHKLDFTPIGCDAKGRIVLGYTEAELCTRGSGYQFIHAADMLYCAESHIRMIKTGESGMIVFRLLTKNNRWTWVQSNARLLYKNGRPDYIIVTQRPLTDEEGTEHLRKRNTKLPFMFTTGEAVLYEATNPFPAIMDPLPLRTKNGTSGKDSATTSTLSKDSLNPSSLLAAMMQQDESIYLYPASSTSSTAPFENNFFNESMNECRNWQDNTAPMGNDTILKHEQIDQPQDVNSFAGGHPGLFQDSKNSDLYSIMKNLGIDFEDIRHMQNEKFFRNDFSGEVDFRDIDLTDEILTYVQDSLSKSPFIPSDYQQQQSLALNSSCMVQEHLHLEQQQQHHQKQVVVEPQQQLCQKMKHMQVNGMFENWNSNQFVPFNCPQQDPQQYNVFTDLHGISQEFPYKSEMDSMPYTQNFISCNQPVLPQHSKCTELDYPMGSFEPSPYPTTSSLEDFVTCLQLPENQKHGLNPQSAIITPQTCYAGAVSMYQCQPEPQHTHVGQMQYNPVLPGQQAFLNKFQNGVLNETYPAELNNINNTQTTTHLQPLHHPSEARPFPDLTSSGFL
# Sequence of CCAAT/enhancer-binding protein beta (Homo sapiens) (P17676 whole entry, looked up): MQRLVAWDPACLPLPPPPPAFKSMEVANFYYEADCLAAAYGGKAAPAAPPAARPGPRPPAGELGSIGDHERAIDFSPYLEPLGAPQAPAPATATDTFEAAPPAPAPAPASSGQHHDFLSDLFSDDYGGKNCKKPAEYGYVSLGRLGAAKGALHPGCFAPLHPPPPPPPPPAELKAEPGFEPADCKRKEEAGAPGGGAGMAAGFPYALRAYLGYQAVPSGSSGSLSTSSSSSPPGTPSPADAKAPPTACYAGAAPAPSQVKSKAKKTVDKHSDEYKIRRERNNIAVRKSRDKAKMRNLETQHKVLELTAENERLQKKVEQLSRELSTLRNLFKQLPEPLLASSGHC
# Sequence of Transcription factor E2F1 (Homo sapiens) (Q01094 whole entry, looked up): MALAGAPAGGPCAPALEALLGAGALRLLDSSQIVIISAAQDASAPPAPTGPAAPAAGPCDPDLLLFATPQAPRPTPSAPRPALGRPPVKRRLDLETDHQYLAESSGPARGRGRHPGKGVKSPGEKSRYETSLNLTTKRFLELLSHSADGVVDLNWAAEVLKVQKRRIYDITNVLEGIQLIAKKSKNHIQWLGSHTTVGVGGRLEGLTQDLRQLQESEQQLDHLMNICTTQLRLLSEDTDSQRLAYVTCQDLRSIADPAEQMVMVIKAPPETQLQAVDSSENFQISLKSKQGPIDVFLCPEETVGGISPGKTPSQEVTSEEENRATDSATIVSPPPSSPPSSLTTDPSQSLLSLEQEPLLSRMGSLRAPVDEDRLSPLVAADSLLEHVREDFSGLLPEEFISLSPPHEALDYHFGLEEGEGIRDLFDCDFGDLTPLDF
smiles,measurement,setting,value
O=C(OCc1ccccc1)C(=O)OCc1ccccc1,outcome,[1],inactive
same,outcome,[2],inactive
same,outcome,[3],inactive
same,outcome,[4],inactive
same,outcome,[5],inactive
same,outcome,[6],inactive
same,outcome,[7],inactive
same,outcome,[8],inactive
same,outcome,[9],inactive
same,outcome,[10],inactive
same,outcome,[11],inactive
same,outcome,[12],inactive
same,outcome,[13],inactive
same,outcome,[14],inactive
same,outcome,[15],inactive
same,outcome,[16],inactive
same,outcome,[17],inactive
same,outcome,[18],inactive
COc1ccnc(CS(=O)c2nc3cc(OC(F)F)ccc3[nH]2)c1OC (stereo not drawn),outcome,[1],inactive
same,outcome,[2],inactive
same,outcome,[3],inactive
same,outcome,[4],inactive
same,outcome,[5],inactive
same,outcome,[6],inactive
same,outcome,[7],inactive
same,outcome,[8],inactive
same,outcome,[9],inactive
same,outcome,[10],inactive
same,outcome,[11],inactive
same,outcome,[12],inactive
same,outcome,[13],inactive
same,outcome,[19],inactive
same,outcome,[14],inactive
same,outcome,[15],inactive
same,outcome,[16],inactive
same,outcome,[17],inactive
same,outcome,[18],inactive
CCCCC/C=C/C=C/C=O,outcome,[1],inactive
same,outcome,[2],inactive
same,outcome,[3],inactive
same,AC50,[4],167 µM (active)
same,outcome,[5],inactive
same,outcome,[6],inactive
same,outcome,[7],inactive
same,outcome,[8],inactive
same,outcome,[9],inactive
same,outcome,[10],inactive
same,outcome,[11],inactive
same,outcome,[12],inactive
same,outcome,[13],inactive
same,outcome,[14],inactive
same,outcome,[15],inactive
same,outcome,[16],inactive
same,outcome,[17],inactive
same,outcome,[18],inactive
O=C(O)Cc1cccc2ccccc12,outcome,[1],inactive
same,outcome,[2],inactive
same,outcome,[3],inactive
same,outcome,[4],inactive
same,outcome,[5],inactive
same,outcome,[6],inactive
same,outcome,[7],inactive
same,outcome,[8],inactive
same,outcome,[9],inactive
same,outcome,[10],inactive
same,outcome,[11],inactive
same,outcome,[12],inactive
same,outcome,[13],inactive
same,outcome,[14],inactive
same,outcome,[15],inactive
same,outcome,[16],inactive
same,outcome,[17],inactive
same,outcome,[18],inactive
C=CC(=O)OCCn1c(=O)n(CCOC(=O)C=C)c(=O)n(CCOC(=O)C=C)c1=O,outcome,[1],inactive
same,outcome,[2],inactive
same,AC50,[3],9.12 µM (active)
same,AC50,[4],16.5 µM (active)
same,AC50,[5],3.42 µM (active)
same,AC50,[6],53.6 µM (active)
same,AC50,[7],20 µM (active)
same,outcome,[8],inactive
same,outcome,[9],inactive
same,AC50,[10],18.9 µM (active)
same,outcome,[11],inactive
same,AC50,[12],11.2 µM (active)
same,outcome,[13],inactive
same,outcome,[14],inactive
same,AC50,[15],52.4 µM (active)
same,outcome,[16],inactive
same,outcome,[17],inactive
same,outcome,[18],inactive
CC(C)(Oc1ccc(CCNC(=O)c2ccc(Cl)cc2)cc1)C(=O)O,outcome,[1],inactive
same,outcome,[2],inactive
same,outcome,[3],inactive
same,outcome,[4],inactive
same,outcome,[5],inactive
same,outcome,[6],inactive
same,outcome,[7],inactive
same,outcome,[8],inactive
same,outcome,[9],inactive
same,outcome,[10],inactive
same,outcome,[11],inactive
same,outcome,[12],inactive
same,outcome,[13],inactive
same,outcome,[14],inactive
same,outcome,[15],inactive
same,outcome,[16],inactive
same,outcome,[17],inactive
same,outcome,[18],inactive
O=C1O[C@@H]2[C@@H](O)[C@H](O)O[C@@H]2[C@H]1O,outcome,[1],inactive
same,outcome,[2],inactive
same,outcome,[3],inactive
same,outcome,[4],inactive
same,outcome,[5],inactive
same,outcome,[6],inactive
same,outcome,[7],inactive
same,outcome,[8],inactive
same,outcome,[9],inactive
same,outcome,[10],inactive
same,outcome,[11],inactive
same,outcome,[12],inactive
same,outcome,[13],inactive
same,outcome,[19],inactive
same,outcome,[14],inactive
same,outcome,[15],inactive
same,outcome,[16],inactive
same,outcome,[17],inactive
same,outcome,[18],inactive
